Assay outcomes as filed in PubChem BioAssay.
Sampled rows, rich in hits. Any-hit rate of the full collection: about 2.1%.
SIRT5 inh: inhibitors of human sirtuin-5 desuccinylase; hit rate 1.1% among 330,000; Purified SirT5, succinyl-peptide AMC, trypsin-coupled fluorescence; AID 652115; Q9NXA8; inhibition, % at 15 µM; in the data active = inhibition above about 15%
Target sequence (Q9NXA8 whole entry, looked up): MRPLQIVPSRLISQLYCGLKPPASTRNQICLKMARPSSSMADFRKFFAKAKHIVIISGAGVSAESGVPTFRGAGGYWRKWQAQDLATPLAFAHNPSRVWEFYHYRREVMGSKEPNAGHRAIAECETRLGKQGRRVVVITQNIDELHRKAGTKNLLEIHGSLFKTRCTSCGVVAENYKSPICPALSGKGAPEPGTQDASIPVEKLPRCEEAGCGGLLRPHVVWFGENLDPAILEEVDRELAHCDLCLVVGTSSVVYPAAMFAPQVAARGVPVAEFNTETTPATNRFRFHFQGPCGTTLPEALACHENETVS
NSD2 inh: blocks human histone methyltransferase NSD2; hit rate 0.54% among 310,000; NSD2 peptide methylation, AlphaScreen, 120 min; inhibition, % at 12.5 µM; AID 743445; in the data active = inhibition above about 50%
Casp6 inh: blocks human caspase-6 cleavage activity | hit rate 0.53% among 350,000 | inhibition, % at 12.5 µM | P55212 | AID 686996 | purified caspase-6, Z-VEID-R110 cleavage fluorescence;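 active = mean inhibition across replicates at least about 35%, with every replicate also reaching that limit, limit read from the data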;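 note: 0% = median of neutral control wells and 100% = no fluorescence left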
Target sequence (P55212 24-179 limits assumed): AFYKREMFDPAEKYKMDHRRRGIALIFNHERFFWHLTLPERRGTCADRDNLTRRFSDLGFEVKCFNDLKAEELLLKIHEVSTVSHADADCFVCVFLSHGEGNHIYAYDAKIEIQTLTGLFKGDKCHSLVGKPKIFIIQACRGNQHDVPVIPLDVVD
Target sequence (P55212 194-293 limits assumed): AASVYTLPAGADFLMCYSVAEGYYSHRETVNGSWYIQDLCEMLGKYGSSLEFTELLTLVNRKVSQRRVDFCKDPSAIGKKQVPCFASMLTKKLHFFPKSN
ARNT TACC3 PPI: ARNT/TACC3 interaction disruption. hit rate 0.66% among 390,000. inhibition, % at 9.99 µM. Q9Y6A5. AlphaScreen His-ARNT PAS-B/GST-TACC3 binding, luminescence; TACC3 fragment carries E629A point mutation;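 active = mean inhibition of replicates at least 50% and at least half of replicates each reaching 50%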;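 note: 0% = complete ARNT plus TACC3 wells and 100% = ARNT alone without TACC3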
PfHsp90 yeast 2: reduces growth (ATP signal) of yeast expressing P. falciparum Hsp90; S. cerevisiae expressing PfHsp90, BacTiter-Glo ATP, 48 h; yeast lacking PDR1 and PDR3 efflux regulators; inhibition, % at 9.4 µM; AID 504621; hit rate 0.32% among 310,000;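 active = every replicate shows inhibition above about 80%, whatever the replicate mean, limit read from the data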;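 note: 0% = DMSO neutral controls and 100% = 20 µM radicicol positive controls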
The depositor's hits bear a star.

Results for O=C(C[C@H]1C[C@@H]2c3cc(NC(=O)Nc4ccccc4)ccc3O[C@@H]2[C@@H](CO)O1)NCc1cccnc1 ?
ARNT TACC3 PPI: 2

What do the screens show for `Cc1cc(C)cc(N=Cc2ccc([N+](=O)[O-])s2)c1`?
NSD2 inh: 2; ARNT TACC3 PPI: -4; PfHsp90 yeast 2: 106*

How did CN(C)c1ccc(CN(C(=O)/C=C/c2ccco2)C2CCS(=O)(=O)C2)cc1 (centres undefined) do in these assays?
SIRT5 inh: -5; NSD2 inh: 4; Casp6 inh: -2

How did Cc1ccc2c(c1)CO[C@@]21O[C@H](CCO)C[C@H](O)[C@H]1O do in these assays?
SIRT5 inh: 23*; Casp6 inh: 0

What do the screens show for `CN(Cc1ccccn1)C(=O)C1CCC(=O)N(Cc2cccc(F)c2)C1` (centres undefined)?
SIRT5 inh: 9; NSD2 inh: 1; Casp6 inh: -1; ARNT TACC3 PPI: 0; PfHsp90 yeast 2: 26

What do the screens show for `Cc1ccc(S(=O)(=O)NCC[C@@H]2CC[C@@H](NS(=O)(=O)c3ccccc3Cl)[C@@H](CO)O2)cc1`?
SIRT5 inh: -3; Casp6 inh: -1; ARNT TACC3 PPI: 9

Results for CC(=O)NCc1ccc(C(=O)CN2C(=O)NC3(CCCCC3C)C2=O)s1 (centres undefined) ?
SIRT5 inh: 15*; NSD2 inh: -2; Casp6 inh: 5; ARNT TACC3 PPI: 5

What do the screens show for `C/C=C/c1cnc2c(c1)C(=O)N([C@@H](C)CO)C[C@@H](C)[C@@H](CN(C)C(=O)NC1CCCCC1)O2`?
SIRT5 inh: 28*; Casp6 inh: 3; ARNT TACC3 PPI: -2

How did C/C=C/c1ccc([C@H]2[C@@H](CO)N(C(C)=O)C23CN(C(=O)NC2CCCC2)C3)cc1 do in these assays?
SIRT5 inh: 4; Casp6 inh: 4

How did Cc1nn(CCc2nc(-c3ccco3)cs2)c2[nH]c(=O)cc(C(F)(F)F)c12 do in these assays?
SIRT5 inh: 16*; NSD2 inh: 25; Casp6 inh: 49*; ARNT TACC3 PPI: -2; PfHsp90 yeast 2: 1

Results for O=C(N/N=C/c1ccccn1)c1ccncc1 ?
SIRT5 inh: 6; NSD2 inh: -4; Casp6 inh: 1; ARNT TACC3 PPI: 69*; PfHsp90 yeast 2: 9

What do the screens show for `CCCNC(=O)C[C@@H]1CC[C@H]2[C@@H](COc3ccc(NC(=O)c4cccc(Cl)c4)cc3C(=O)N2C)O1`?
SIRT5 inh: -4; Casp6 inh: 1; ARNT TACC3 PPI: -1

How did Oc1cc(-c2cccnc2)cc2cccnc12 do in these assays?
ARNT TACC3 PPI: 65*; PfHsp90 yeast 2: -34

What do the screens show for `C[C@@H]1CN([C@H](C)CO)C(=O)c2cc(NC(=O)Nc3ccc(C(F)(F)F)cc3)ccc2O[C@@H](C)CCCCO[C@@H]1CN(C)C(=O)CCCN(C)C`?
ARNT TACC3 PPI: -2

What do the screens show for `C[C@@H]1CN([C@@H](C)CO)C(=O)c2cc(NS(=O)(=O)c3cccs3)ccc2O[C@@H]1CN(C)C(=O)Nc1ccc2c(c1)OCO2`?
SIRT5 inh: 2; Casp6 inh: 2; ARNT TACC3 PPI: -8

How did Clc1ccc(-c2nnnn2-c2ccc(Cl)cc2)cc1 do in these assays?
SIRT5 inh: -4; NSD2 inh: -3; Casp6 inh: 3; ARNT TACC3 PPI: 3; PfHsp90 yeast 2: -13

What do the screens show for `CN(CC(=O)Nc1ccc(Cl)c(C(F)(F)F)c1)C(=O)c1cc(=O)c2ccccc2o1`?
SIRT5 inh: 22*; NSD2 inh: 23; Casp6 inh: 4; ARNT TACC3 PPI: -1; PfHsp90 yeast 2: 6

What do the screens show for `Cc1ccc(S(=O)(=O)Nc2ccc3c(c2)C(=O)N([C@H](C)CO)C[C@@H](C)[C@H](CN(C)C(=O)Nc2ccc(C(F)(F)F)cc2)OCCCC[C@@H](C)O3)cc1`?
SIRT5 inh: 16*; Casp6 inh: 1; ARNT TACC3 PPI: 2

How did COc1ccc(CN(C)C[C@@H]2Oc3ccc(NS(=O)(=O)c4ccc(OC)cc4)cc3CC(=O)N([C@@H](C)CO)C[C@H]2C)cc1 do in these assays?
SIRT5 inh: -1; Casp6 inh: 0

What do the screens show for `COc1ccccc1NC(=O)/C=C/c1ccc(OC)c(S(=O)(=O)N2CCOCC2)c1`?
SIRT5 inh: 0; NSD2 inh: -5; Casp6 inh: -4; ARNT TACC3 PPI: 3; PfHsp90 yeast 2: -43

How did OC(c1ccccn1)(c1ccccn1)c1ccccn1 do in these assays?
NSD2 inh: -10; ARNT TACC3 PPI: 75*; PfHsp90 yeast 2: -15

Results for COc1ccc2c3c([nH]c2c1)[C@@H](CO)N(Cc1ccccc1)CC31CCN(C(=O)c2cccnc2)CC1 ?
SIRT5 inh: -1; Casp6 inh: -1

What do the screens show for `CC1=C/C(=N\NC(=S)NCc2ccccc2)CC1`?
SIRT5 inh: 18*; NSD2 inh: 4; Casp6 inh: -3; ARNT TACC3 PPI: 12; PfHsp90 yeast 2: -87

What do the screens show for `COc1ccc(CN(C)C[C@@H]2Oc3ccc(NC(=O)Nc4ccc(OC)cc4)cc3C(=O)N([C@@H](C)CO)C[C@H]2C)cc1`?
SIRT5 inh: 19*; Casp6 inh: 3; ARNT TACC3 PPI: 17

What do the screens show for `COc1cccc(/C=C2\CC(C)Cc3c2nc2ccccc2c3C(=O)O)c1OC` (centres undefined)?
SIRT5 inh: 5; NSD2 inh: -4; Casp6 inh: 2; ARNT TACC3 PPI: 0; PfHsp90 yeast 2: 0

How did C[C@H](CO)N1C[C@H](C)[C@H](CN(C)C(=O)CCCN(C)C)OCCCC[C@H](C)Oc2ccc(NC(=O)NC3CCCCC3)cc2C1=O do in these assays?
SIRT5 inh: -2; Casp6 inh: -2; ARNT TACC3 PPI: -3

How did COc1ccc(CN2CCN(C(=O)c3cccc4ccccc34)CC2)c(OC)c1OC do in these assays?
SIRT5 inh: 15*; NSD2 inh: 1; Casp6 inh: 11; ARNT TACC3 PPI: 4; PfHsp90 yeast 2: 9

What do the screens show for `COc1ccc(C(=O)Nc2cccc3cccnc23)cc1OC`?
SIRT5 inh: 20*; NSD2 inh: 0; Casp6 inh: -1; ARNT TACC3 PPI: -24; PfHsp90 yeast 2: -14

What do the screens show for `O=C(NCC(c1ccco1)N1CCOCC1)c1ccc(F)cc1` (centres undefined)?
SIRT5 inh: -5; Casp6 inh: 1; ARNT TACC3 PPI: 11; PfHsp90 yeast 2: -14

Results for C[C@H]1CCCCO[C@@H](CN(C)Cc2ccc(C(F)(F)F)cc2)[C@@H](C)CN([C@@H](C)CO)C(=O)c2cc(NS(=O)(=O)c3cccs3)ccc2O1 ?
SIRT5 inh: 14; Casp6 inh: 0; ARNT TACC3 PPI: 5

How did CCCNC(=O)N1CCC2(CC1)CN(C(=O)NC(C)C)[C@H](CO)c1c2c2ccc(OC)cc2n1C do in these assays?
SIRT5 inh: -7; Casp6 inh: 1

What do the screens show for `O=C(C[C@@H]1C[C@H]2c3cc(NC(=O)NC4CCCCC4)ccc3O[C@H]2[C@H](CO)O1)NCc1ccccc1`?
SIRT5 inh: 2; Casp6 inh: -3; ARNT TACC3 PPI: -8
